{
  "source": "PubChem BioAssay",
  "note": "Several values for one entry are separate records, joined by “and”; a condition that tells them apart may be missing. Identical values can stand only once.",
  "data": [
    {"assay": "differential killing of epithelial or mesenchymal cells, primary screen, imaging, PC-3E GFP, TEM4-18 mCherry, co-culture (AID 1345086);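 also: cells exposed to compound for 72 h before imaging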", "details": "imaging cell counts, measured here: epithelial PC-3E GFP cell survival, at 1 µM", "values": [
      {"smiles": "CCCCN(CCCC)CCC(O)c1cc2c(Cl)cc(Cl)cc2c2cc(C(F)(F)F)ccc12", "note": "(stereo not given)", "normalised cell number": 1.03},
      {"smiles": "NC(N)=NC(=O)Cc1c(Cl)cccc1Cl", "normalised cell number": 1.04},
      {"smiles": "Cc1cn[nH]c1", "normalised cell number": "0.94 and 1.1"},
      {"smiles": "NS(=O)(=O)c1cc2c(cc1Cl)NC(C1CC3C=CC1C3)NS2(=O)=O", "note": "(stereo not given)", "normalised cell number": 0.95},
      {"smiles": "CCCCNc1c(C(=O)OCC)c(C)nc2c1cnn2CC", "normalised cell number": 0.85},
      {"smiles": "NCCS(=O)(=O)O", "normalised cell number": "1.27 and 1.13"},
      {"smiles": "O=C(O)CSCC(=O)NC1CCSC1=O", "note": "(stereo not given)", "normalised cell number": 0.94},
      {"smiles": "COc1ncnc(NS(=O)(=O)c2ccc(N)cc2)c1OC", "normalised cell number": 0.5},
      {"smiles": "COc1cc2c(N3CCN(C(=O)Nc4ccc(OC(C)C)cc4)CC3)ncnc2cc1OCCCN1CCCCC1", "normalised cell number": 1.09},
      {"smiles": "Cc1cc2c(C(C)C)c(O)c(O)c(C=O)c2c(O)c1-c1c(C)cc2c(C(C)C)c(O)c(O)c(C=O)c2c1O", "normalised cell number": 1.04},
      {"smiles": "Oc1ccc(OCc2ccccc2)cc1", "normalised cell number": "0.97 and 1.09 and 0.95"},
      {"smiles": "C[n+]1c2cc(N)ccc2cc2ccc(N)cc21", "note": "(tested in a mixture with another compound)", "normalised cell number": 0.56},
      {"smiles": "Cc1nc(-c2ccc(OCC(C)C)c(C#N)c2)sc1C(=O)O", "normalised cell number": 1.08},
      {"smiles": "COc1cc(C(=O)OCCCN2CCCN(CCCOC(=O)c3cc(OC)c(OC)c(OC)c3)CC2)cc(OC)c1OC", "normalised cell number": 0.76},
      {"smiles": "Cc1cnc(C(=O)O)c[n+]1[O-]", "normalised cell number": 1.32},
      {"smiles": "COC(=O)[C@H]1[C@H]2C[C@@H]3c4[nH]c5cc(OC)ccc5c4CCN3C[C@H]2C[C@@H](OC(=O)c2cc(OC)c(OC)c(OC)c2)[C@@H]1OC", "normalised cell number": "0.87 and 1.06"},
      {"smiles": "CO[C@@H]1[C@@H](OC(N)=O)[C@@H](O)[C@H](Oc2ccc3c(O)c(NC(=O)c4ccc(O)c(CC=C(C)C)c4)c(=O)oc3c2C)OC1(C)C", "normalised cell number": 1.07},
      {"smiles": "COCCCOc1cc(C[C@@H](C[C@H](N)[C@@H](O)C[C@H](C(=O)NCC(C)(C)C(N)=O)C(C)C)C(C)C)ccc1OC", "normalised cell number": 0.98},
      {"smiles": "CN1CCN2c3ccccc3Cc3ccccc3C2C1", "note": "(stereo not given)", "normalised cell number": 1.24},
      {"smiles": "C[C@@H]1CN(c2c(F)c(N)c3c(=O)c(C(=O)O)cn(C4CC4)c3c2F)C[C@H](C)N1", "normalised cell number": 1.12},
      {"smiles": "O=NN(CCCl)C(=O)NC1CCCCC1", "normalised cell number": 1.04},
      {"smiles": "CNC[C@H](O)[C@@H](O)[C@H](O)[C@H](O)CO", "normalised cell number": 1.19},
      {"smiles": "CCC(C)n1ncn(-c2ccc(N3CCN(c4ccc(OC[C@H]5CO[C@](Cn6cncn6)(c6ccc(Cl)cc6Cl)O5)cc4)CC3)cc2)c1=O", "note": "(stereo not given in full)", "normalised cell number": 1.27},
      {"smiles": "O=P(O)(O)C(O)(Cc1cccnc1)P(=O)(O)O", "normalised cell number": 1.37},
      {"smiles": "CN(C)c1ccc2nc3ccc(=[N+](C)C)cc-3sc2c1", "normalised cell number": 0.15},
      {"smiles": "CC1=C(C)C(=O)C(C(CCCCCC(=O)O)c2ccccc2)=C(C)C1=O", "note": "(stereo not given)", "normalised cell number": 1.04},
      {"smiles": "C#CCN[C@@H]1CCc2ccccc21", "normalised cell number": 0.98},
      {"smiles": "CCCCCN(C)CCC(O)(P(=O)(O)O)P(=O)(O)O", "normalised cell number": 0.86},
      {"smiles": "Cc1c[nH]c2ccccc12", "normalised cell number": 0.86},
      {"smiles": "O=C(O)CN1C(=O)c2cccc3cccc(c23)C1=O", "normalised cell number": 1}
    ]},
    {"assay": "differential killing of epithelial or mesenchymal cells, primary screen, imaging, PC-3E GFP, TEM4-18 mCherry, co-culture (AID 1345086);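 also: cells exposed to compound for 72 h before imaging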", "details": "imaging cell counts, measured here: mesenchymal TEM4-18 mCherry cell survival, at 1 µM", "values": [
      {"smiles": "CCCCN(CCCC)CCC(O)c1cc2c(Cl)cc(Cl)cc2c2cc(C(F)(F)F)ccc12", "note": "(stereo not given)", "normalised cell number": 1.22},
      {"smiles": "NC(N)=NC(=O)Cc1c(Cl)cccc1Cl", "normalised cell number": 0.96},
      {"smiles": "Cc1cn[nH]c1", "normalised cell number": "0.86 and 0.99"},
      {"smiles": "NS(=O)(=O)c1cc2c(cc1Cl)NC(C1CC3C=CC1C3)NS2(=O)=O", "note": "(stereo not given)", "normalised cell number": 1.23},
      {"smiles": "CCCCNc1c(C(=O)OCC)c(C)nc2c1cnn2CC", "normalised cell number": 0.98},
      {"smiles": "NCCS(=O)(=O)O", "normalised cell number": "1.17 and 0.99"},
      {"smiles": "O=C(O)CSCC(=O)NC1CCSC1=O", "note": "(stereo not given)", "normalised cell number": 1.17},
      {"smiles": "COc1ncnc(NS(=O)(=O)c2ccc(N)cc2)c1OC", "normalised cell number": 0.6},
      {"smiles": "COc1cc2c(N3CCN(C(=O)Nc4ccc(OC(C)C)cc4)CC3)ncnc2cc1OCCCN1CCCCC1", "normalised cell number": 1.23},
      {"smiles": "Cc1cc2c(C(C)C)c(O)c(O)c(C=O)c2c(O)c1-c1c(C)cc2c(C(C)C)c(O)c(O)c(C=O)c2c1O", "normalised cell number": 0.95},
      {"smiles": "Oc1ccc(OCc2ccccc2)cc1", "normalised cell number": "1.03 and 1.19 and 0.92"},
      {"smiles": "C[n+]1c2cc(N)ccc2cc2ccc(N)cc21", "note": "(tested in a mixture with another compound)", "normalised cell number": 0.28},
      {"smiles": "Cc1nc(-c2ccc(OCC(C)C)c(C#N)c2)sc1C(=O)O", "normalised cell number": 1.08},
      {"smiles": "COc1cc(C(=O)OCCCN2CCCN(CCCOC(=O)c3cc(OC)c(OC)c(OC)c3)CC2)cc(OC)c1OC", "normalised cell number": 0.92},
      {"smiles": "Cc1cnc(C(=O)O)c[n+]1[O-]", "normalised cell number": 1},
      {"smiles": "COC(=O)[C@H]1[C@H]2C[C@@H]3c4[nH]c5cc(OC)ccc5c4CCN3C[C@H]2C[C@@H](OC(=O)c2cc(OC)c(OC)c(OC)c2)[C@@H]1OC", "normalised cell number": "0.94 and 1.27"},
      {"smiles": "CO[C@@H]1[C@@H](OC(N)=O)[C@@H](O)[C@H](Oc2ccc3c(O)c(NC(=O)c4ccc(O)c(CC=C(C)C)c4)c(=O)oc3c2C)OC1(C)C", "normalised cell number": 1.21},
      {"smiles": "COCCCOc1cc(C[C@@H](C[C@H](N)[C@@H](O)C[C@H](C(=O)NCC(C)(C)C(N)=O)C(C)C)C(C)C)ccc1OC", "normalised cell number": 0.96},
      {"smiles": "CN1CCN2c3ccccc3Cc3ccccc3C2C1", "note": "(stereo not given)", "normalised cell number": 1.28},
      {"smiles": "C[C@@H]1CN(c2c(F)c(N)c3c(=O)c(C(=O)O)cn(C4CC4)c3c2F)C[C@H](C)N1", "normalised cell number": 1.11},
      {"smiles": "O=NN(CCCl)C(=O)NC1CCCCC1", "normalised cell number": 1.15},
      {"smiles": "CNC[C@H](O)[C@@H](O)[C@H](O)[C@H](O)CO", "normalised cell number": 0.84},
      {"smiles": "CCC(C)n1ncn(-c2ccc(N3CCN(c4ccc(OC[C@H]5CO[C@](Cn6cncn6)(c6ccc(Cl)cc6Cl)O5)cc4)CC3)cc2)c1=O", "note": "(stereo not given in full)", "normalised cell number": 1.01},
      {"smiles": "O=P(O)(O)C(O)(Cc1cccnc1)P(=O)(O)O", "normalised cell number": 0.87},
      {"smiles": "CN(C)c1ccc2nc3ccc(=[N+](C)C)cc-3sc2c1", "normalised cell number": 0.1},
      {"smiles": "CC1=C(C)C(=O)C(C(CCCCCC(=O)O)c2ccccc2)=C(C)C1=O", "note": "(stereo not given)", "normalised cell number": 1.08},
      {"smiles": "C#CCN[C@@H]1CCc2ccccc21", "normalised cell number": 0.94},
      {"smiles": "CCCCCN(C)CCC(O)(P(=O)(O)O)P(=O)(O)O", "normalised cell number": 0.98},
      {"smiles": "Cc1c[nH]c2ccccc12", "normalised cell number": 0.85},
      {"smiles": "O=C(O)CN1C(=O)c2cccc3cccc(c23)C1=O", "normalised cell number": 1.28}
    ]}
  ]
}
